In experiment [1] the target is Thyrotropin receptor (Homo sapiens) (UniProt P16473). Put plainly: qHTS assay to identify small molecule agonists of the thyroid stimulating hormone receptor (TSHR) signaling pathway (AID 1224843; calls by dose curve; also: nearly all actives have a fitted effect of over 45% in size). The gist of the method:
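HEK293/TSHR, 800 cells/well; cpd 30 min RT; add cAMP-d2 + anti-cAMP-cryptate, 1 h RT; fluorescence read on plate reader. 15-pt titration, n=3.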

Experiment [2] can be described thus: qHTS assay to identify small molecule agonists of the hypoxia (HIF-1) signaling pathway - cell viability counter screen (AID 1224844; calls by dose curve; also: nearly all actives have a fitted effect of over 50% in size). The method in brief:
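Viability counter screen: HRE-bla ME-180 cells plated 5 hrs before compound addition, treated 17 hrs at 37C and 5% CO2, then CellTiter-Glo added after the FRET reporter read; luminescence after 30 min.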

Experiment [3] can be described thus: qHTS assay to identify small molecule agonists of H2AX (AID 1224845; active = well fitted activation curve with a large enough effect in the signal ratio in the repeat runs, not every such curve was filed as active; the % refers to the signal ratio). The method in brief: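 Wild-type CHO-K1 cells, plated overnight, exposed 3hr at 37C to 15 concentrations (0.76% DMSO final). Lysed, then HTRF anti-pH2AX (S139) cryptate and anti-H2AX-d2 antibodies, 24 hr room temperature; 665/620 nm emission read.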
The nature of experiment [4]: qHTS assay to identify small molecule agonists of the hypoxia (HIF-1) signaling pathway (AID 1224846; active = well fitted activation curve with a large enough effect in the signal ratio in the repeat runs, not every such curve was filed as active; the % refers to the signal ratio). The method in brief:
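Agonist mode reporter screen. ME-180 cells stably expressing bla under HRE control received test compounds in DMSO for 17 hrs (37C, 5% CO2), and beta-lactamase activity was then detected with the CCF4-AM FRET substrate.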

Experiment [5] in a line: qHTS assay to identify small molecule agonists of H2AX - cell viability counter screen (AID 1224847; calls by dose curve; also: top concentration of the series differs between compounds; nearly all actives have a fitted effect of over 30% in size). The method in brief:
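We seed wild-type CHO-K1 cells overnight, treat them for 3 hr at 37C with compounds in 15-concentration series, and quantify remaining viability by CellTiter-Glo luminescence.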

A short description of experiment [6]: qHTS assay to identify small molecule agonists of the estrogen related receptor (ERR) signaling pathway from Tox21 library (AID 1224849; calls by dose curve; also: nearly all actives have a fitted effect of over 15% in size). Particulars: ERR reporter cell line, ONE-Glo luciferase, 18 h; at 92.4 µM (top of the series) unless noted. The gist of the method:
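Quantitative HTS in agonist format: NTP ERR cell line, compounds transferred in DMSO after 6 h plating, 18 h incubation at 37 C, ONE-Glo luminescence endpoint.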

Experiment [7] in a line: qHTS RealTime-Glo MT Cell Viability Assay in HepG2 cells - 24 hour (AID 1224867). Also: nearly all actives have a fitted effect of over 50% in size. The method in brief:
(§1)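 Compound treatment began 5 h after plating HepG2 cells (600/well) with NanoLuc luciferase and prosubstrate. Plates stayed at 37 C for 40 h; luminescence was captured at six time points, 0 h through 40 h.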

Experiment [8] can be described thus: qHTS RealTime-Glo MT Cell Viability Assay in HEK293 cells - 32 hour (AID 1224868). Also: nearly all actives have a fitted effect of over 50% in size. Also: potency is read from the fitted curve at half-maximal effect. The method in brief:
(§2)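 Quantitative high-throughput screen of the Tox21 10K library in HEK293: cells and RealTime-Glo reagents plated together, compound added at 5 h, luminescence monitored through 40 h at 37 C.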

Experiment [9] can be described thus: A CellTox Green Cytotoxicity Assay to monitor cytotoxicity in HEK293 cells - 0 hour (AID 1224869). Also: nearly all actives have a fitted effect of over 50% in size. The gist of the method:
(§3)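 Dead-cell fluorescence measured kinetically: asymmetric cyanine dye, HEK293, 600 cells/well, 5 h settle, 23 nL cpd/DMSO, 37 C, reads 0–40 h every 8 h.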

A short description of experiment [10]: qHTS RealTime-Glo MT Cell Viability Assay in HepG2 cells - 40 hour (AID 1224870). Also: nearly all actives have a fitted effect of over 50% in size. The gist of the method: (§4)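 HepG2 cells (600/well) mixed with RealTime-Glo MT reagent, settled 5 h at 37 C/5% CO2 before compound addition. Nonlytic NanoLuc luminescence from viable-cell prosubstrate reduction read repeatedly during 40 h treatment at 37 C.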
Experiment [11] can be described thus: A CellTox Green Cytotoxicity Assay to monitor cytotoxicity in HEK293 cells - 40 hour (AID 1224871). Also: nearly all actives have a fitted effect of over 45% in size. The method in brief: as §3
Experiment [12] can be described thus: qHTS RealTime-Glo MT Cell Viability Assay in HEK293 cells - 16 hour (AID 1224872). Also: nearly all actives have a fitted effect of over 50% in size. Also: potency is read from the fitted curve at half-maximal effect. The method in brief:
as §2

Experiment [13] can be described thus: qHTS RealTime-Glo MT Cell Viability Assay in HepG2 cells - 8 hour (AID 1224873). Also: nearly all actives have a fitted effect of over 55% in size. The gist of the method: as §4
Experiment [14] in a line: A CellTox Green Cytotoxicity Assay to monitor cytotoxicity in HEK293 cells - 24 hour (AID 1224875). Also: nearly all actives have a fitted effect of over 45% in size. The gist of the method:
as §3

Experiment [15] can be described thus: qHTS RealTime-Glo MT Cell Viability Assay in HepG2 cells - 32 hour (AID 1224877). Also: nearly all actives have a fitted effect of over 55% in size. The gist of the method: as §1
Experiment [16] can be described thus: qHTS RealTime-Glo MT Cell Viability Assay in HEK293 cells - 40 hour (AID 1224874). Also: nearly all actives have a fitted effect of over 50% in size. Also: potency is read from the fitted curve at half-maximal effect. Conditions: RealTime-Glo luminescence; max response: active compounds read low. The method in brief: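 600 HEK293 cells per well, dispensed already mixed with RealTime-Glo MT reagents. Compound dosing came 5 h later. The same wells were read for luminescence at 0, 8, 16, 24, 32 and 40 h of exposure at 37 C.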

Experiment [17] in a line: A CellTox Green Cytotoxicity Assay to monitor cytotoxicity in HepG2 cells - 16 hour (AID 1224876). Also: nearly all actives have a fitted effect of over 45% in size. The gist of the method: (§5)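 First, HepG2 cells (600/well) mixed with reagent were plated; second, after 5 h at 37 C they received compounds via pintool; third, fluorescence was measured at 0 h through 40 h at 8 h intervals.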
Experiment [18] in a line: A CellTox Green Cytotoxicity Assay to monitor cytotoxicity in HepG2 cells - 24 hour (AID 1224878). Also: nearly all actives have a fitted effect of over 45% in size. The gist of the method:
as §5

The nature of experiment [19]: A CellTox Green Cytotoxicity Assay to monitor cytotoxicity in HepG2 cells - 40 hour (AID 1224879). Also: nearly all actives have a fitted effect of over 40% in size. The method in brief: as §5
The nature of experiment [20]: qHTS assay to identify small molecule antagonists of the estrogen related receptor (ERR) signaling pathway from Tox21 library (AID 1224848). Also: nearly all actives have a fitted effect of over 50% in size. The method in brief: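 Compounds dissolved in DMSO are pin-transferred onto ERR reporter cells (2,000 per well) that have settled for 6 h at 37 C. Plates then incubate 18 h at 37 C before ONE-Glo luciferase reagent and a luminescence read 30 min later.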

SMILES strings stand for the structures. A number with no mark means an inactive call. Inconclusive results are not listed. Active and inactive are the calls of the source. Unless noted, calls follow the shape of the dose curve; as a rule, active = well fitted curve in the direction sought with a large enough effect in the repeat runs; inconclusive = weak or mixed curves; inactive = no such curve, though single readings can be large; an effect the other way counts as inactive or inconclusive.
% is scaled to controls: 0 for no effect and ±100 for the full control effect.

Sequence of Thyrotropin receptor (Homo sapiens) (P16473 whole entry, looked up): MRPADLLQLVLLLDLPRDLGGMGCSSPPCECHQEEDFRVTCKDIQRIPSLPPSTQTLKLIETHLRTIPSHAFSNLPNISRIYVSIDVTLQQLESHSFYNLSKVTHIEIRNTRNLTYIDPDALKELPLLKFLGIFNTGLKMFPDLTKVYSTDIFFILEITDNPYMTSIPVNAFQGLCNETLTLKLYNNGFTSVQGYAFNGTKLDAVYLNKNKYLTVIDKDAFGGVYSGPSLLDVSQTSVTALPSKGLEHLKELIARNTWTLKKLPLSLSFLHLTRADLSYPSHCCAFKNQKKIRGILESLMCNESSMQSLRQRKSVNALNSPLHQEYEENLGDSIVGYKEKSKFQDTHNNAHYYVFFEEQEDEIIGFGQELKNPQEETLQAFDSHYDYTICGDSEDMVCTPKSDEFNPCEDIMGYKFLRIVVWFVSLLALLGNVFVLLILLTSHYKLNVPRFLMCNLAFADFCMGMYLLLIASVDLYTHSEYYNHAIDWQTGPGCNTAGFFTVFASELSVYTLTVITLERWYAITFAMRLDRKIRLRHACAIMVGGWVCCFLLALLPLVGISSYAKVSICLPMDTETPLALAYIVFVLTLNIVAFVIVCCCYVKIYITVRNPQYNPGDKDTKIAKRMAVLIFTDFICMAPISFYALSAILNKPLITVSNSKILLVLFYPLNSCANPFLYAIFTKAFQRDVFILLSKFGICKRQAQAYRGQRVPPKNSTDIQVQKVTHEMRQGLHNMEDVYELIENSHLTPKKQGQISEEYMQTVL

Take `COc1ccc(/C=C/C(=O)c2ccc(OC)cc2OC)cc1`: the Potency entry in experiment [1], in experiment [2], in experiment [3], in [5], in [7] and in [8] was “inactive” each time. Also, the Potency result in [9], in experiment [10], in experiment [11], in experiment [12], in [13] and in experiment [14] was “inactive” throughout. Further, the Potency entry in experiment [15] is “inactive”. Also, in experiment [4], the outcome was inactive. Further, in experiment [6], the activity change, positive = activation is -32.9% [at 42.5 µM].
Turning to `Nc1ccc(S(=O)(=O)NCc2ccccc2)cc1`, the Potency result in experiment [1], in [2], in [3], in experiment [5], in experiment [7] and in [8] was “inactive” in each case. The Potency entry in [9], in experiment [10], in [11], in experiment [12], in [13] and in experiment [14] was “inactive” throughout. In addition, the Potency result in experiment [17], in experiment [15], in [18] and in [19] was “inactive” each time. Also, the result in experiment [4] was inactive. The max response in [16] is -2.82%.
On to `COC(=O)CC(C(C)=O)C(=O)OC` (stereo not drawn), for which the Potency entry in [1], in experiment [2], in experiment [3], in experiment [5], in experiment [7] and in experiment [8] was “inactive” each time. In addition, the Potency result in experiment [9], in experiment [10], in [12], in experiment [13], in experiment [14] and in [17] was “inactive” throughout. For the same molecule, the Potency entry in [15], in experiment [18] and in experiment [19] was “inactive” each time. Besides, in [4], the outcome was inactive. Also, in experiment [16], the max response was 9.23%.
With `CC(C)C1CCC(C(=O)N[C@H](Cc2ccccc2)C(=O)O)CC1` (stereo partly drawn), the Potency result in [1], in experiment [2], in experiment [3], in experiment [5], in experiment [7] and in experiment [8] was “inactive” throughout. Further, the Potency entry in experiment [9], in experiment [11], in experiment [12], in [13], in experiment [14] and in [15] was “inactive” each time. The Potency entry in experiment [18] and in experiment [19] was “inactive” throughout. Besides, the call in experiment [4] was inactive. Further, in [16], the max response is 3%.
Consider `[Cl][Nd]([Cl])[Cl]`, for which the Potency result in [1], in experiment [2], in experiment [3], in experiment [5], in experiment [20] and in experiment [7] was “inactive” throughout. The Potency entry in [8], in experiment [9], in [10], in experiment [11], in experiment [12] and in [13] was “inactive” throughout. In addition, the Potency entry in [14], in experiment [15], in [18] and in experiment [19] was “inactive” each time. For the same molecule, the call in experiment [4] was inactive. Besides, the max response in experiment [16] is 2.18%.
On to `CN1C(CSCC(F)(F)F)Nc2cc(Cl)c(S(N)(=O)=O)cc2S1(=O)=O` (stereo not drawn), for which the Potency entry in [1], in experiment [2], in experiment [3], in experiment [5], in experiment [7] and in [9] was “inactive” in each case. In addition, the Potency entry in [11], in experiment [13], in experiment [14], in [15], in experiment [18] and in experiment [19] was “inactive” throughout. The molecule was classed as inactive in [4]. Besides, the activity change, positive = activation in [6] was -16.7% [at 42.5 µM]. Besides, the Potency was 19 µM (active) in [8], 19 µM (active) in experiment [12] and 21.3 µM (active) in experiment [16].
`C=CCOC(=O)COCCC(C)C`: the Potency entry in experiment [1], in experiment [2], in experiment [3], in experiment [5], in experiment [7] and in experiment [8] was “inactive” each time. Besides, the Potency entry in experiment [9], in experiment [11], in experiment [12], in experiment [13], in experiment [14] and in [17] was “inactive” in each case. In addition, the Potency entry in [15], in experiment [18] and in experiment [19] was “inactive” throughout. In addition, the result in [4] was inactive. Moreover, the max response in [16] is -1.87%.

The values above are taken from PubChem BioAssay (Tox21).
